Compounds without any hit were thinned out: in the full panel of roughly 79,000, 15% have a hit. Active and inactive are the calls of the source. Cut-off read from the data, not from the text of the source: active = growth inhibition above about 70%; inactive = the rest.

This assay is described as follows: NCI Yeast Anticancer Drug Screen. Data for the rad50 strain (AID 155).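 Note: 0% = growth of vehicle-only cultures of the same strain.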 The note with it: S. cerevisiae rad50 strain growth inhibition; at 50.0 µM; active compounds read high. The method, boiled down: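 Yeast carrying a defined DNA repair defect were exposed to test compounds, and growth was compared with vehicle-treated controls to give percent inhibition.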
On to `CCN(CC)C(=O)c1cc2c(cc1[N+](=O)[O-])OCO2`, for which the growth inhibition was -0.6% (inactive).
In the case of `CC(=O)n1[nH]c(=O)n(-c2ccc(Cl)cc2)c1=O` it was -36.5% (inactive).
To `CCC(C)NCC/C(=C\[Si](C)(C)C)c1ccccc1` (stereo not given) belongs 3.05% (inactive); to `COc1ccc(Cl)cc1NC(=O)c1ccccc1C(=O)O`, 1.2% (inactive); to `CC(=O)c1c(O)cccc1O`, -11.8% (inactive).
As for `Cc1ccc2snc(C(=O)O)c2c1[N+](=O)[O-]`, the growth inhibition was 16.7% (inactive).
Turning to `COC1(OC)C2(Cl)CC(C(=O)O)C1(Cl)C(Cl)=C2Cl` (stereo not given), the growth inhibition is 7.55% (inactive).
To `CC(CN1CCCC1)(Oc1ccccc1)C(=O)c1ccccc1` (stereo not given) belongs 16.6% (inactive); to `ClC(Cl)=C(c1ccccc1)c1ccccc1`, 30.2% (inactive).
To `C#CC(C)(C)CC` belongs 21.4% (inactive).
With `C[N+]([O-])(C/C=C/c1ccccc1)c1ccccc1` (stereo not given), the growth inhibition was -3.25% (inactive).
In the case of `CC(C)C1(C(C)C)OCC(CO)O1` (stereo not given) it was 9.55% (inactive); in that of `CC1=C(OCCCl)C2CC1C1C(=O)N(c3ccccc3)C(=O)C21` (stereo not given), -9.95% (inactive).
To `COC(=O)c1ccccc1Cl` belongs -11.2% (inactive).
To `C=CCC(O)CC=C` belongs -8% (inactive).
In the case of `OCCSc1ccc(Cl)cc1`, the growth inhibition was 14.4% (inactive).
For `N#CC(C#N)=CC(C#N)C#N`, the growth inhibition was -10% (inactive).
As for `CC1CNC(=S)O1` (stereo not given), the growth inhibition was -18.2% (inactive).
In the case of `C[N+](C)(C)CCC(=O)N1C/C(=C\c2ccccc2)C(=O)/C(=C/c2ccccc2)C1` it was -35.6% (inactive).
In the case of `NC(=O)Cc1csc(Br)n1` it was 12.9% (inactive); in that of `Nc1ncnc2nc(N3CCN(CCO)CC3)[nH]c12`, 9.45% (inactive); in that of `Cc1ccc(SC(C)/C=C/NNC2=NC(c3ccccc3)C(c3ccccc3)=NN2)cc1` (stereo not given), 35.2% (inactive).
Take `O=c1nc(Sc2ccccc2)ccn1C1OC(CO)C(O)C1O` (stereo not given): the growth inhibition is -11.5% (inactive).
In the case of `C[N+]1(C)CCC(C(=O)c2ccccc2)CC1`, the growth inhibition is 1.15% (inactive).
On to `N=C1C(O)=CC(=O)C(O)=C1C(=O)O`, for which the growth inhibition was -9.1% (inactive).
As for `CCNC(=O)OC1C=CS(=O)(=O)C1` (stereo not given), the growth inhibition was 5.25% (inactive).
In the case of `S=c1[nH]nc2nc3c4ccccc4c4ccccc4c3nn12` it was 53.7% (inactive); in that of `Cc1ccc(S(=O)c2ccccc2C(O)(C(F)(F)F)C(F)(F)F)cc1` (stereo not given), 76.2% (active).
With `OC1CCCCC2CC2C1O` (stereo not given), the growth inhibition is 9.25% (inactive).
In the case of `CN(C)CC1CC=CCC1CN(C)C` (stereo not given) it was -19.8% (inactive); in that of `CCCCOC1NC(=O)NC(=O)C1(F)C(=O)OCC` (stereo not given), 4% (inactive); in that of `CC(=O)Nc1ccc(CCNC(=O)c2ccc3ccccc3c2O)cc1`, -21.8% (inactive).
As to `O=C(Nc1nc(=S)[nH][nH]1)C(=O)C1C(=O)Nc2ccccc2S1=O` (stereo not given), the growth inhibition is 3.45% (inactive).
In the case of `CCOP(=O)(OCC)/C(C#N)=C/c1c(C)[nH]c2ccccc12` it was 0.5% (inactive); in that of `Cc1cc(C)c(C#N)c(SC(C(=O)NC(C)(C)C)c2ccccc2)n1` (stereo not given), 2.25% (inactive); in that of `CCN(CC)CCOC(=O)c1c(C)cc(C)cc1C`, -6.3% (inactive).
In the case of `Nc1nc(N)c2[nH]cnc2n1` (tested in a mixture with another compound) it was -25.5% (inactive); in that of `CC(C)N(CC(=O)O)CC(=O)O`, -0.95% (inactive); in that of `Cc1c(CCOC=O)c(=O)[nH]c2nncn12`, -15.5% (inactive).
`CC(=O)Oc1c2oc3cc(O)c(O)cc3c2c(OC(C)=O)c2oc3cc(O)c(O)cc3c12`: the growth inhibition is -0.4% (inactive).

(Values after PubChem BioAssay (NCI).)
